The source made the active and inactive calls.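 The calls were made as follows: active = average half-effect concentration of 10 µM or less in every one of the four cell panels; inactive = the rest.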

This assay concerns H9c2. Kind of assay: cardiomyocyte survival under oxidative or metabolic stress – cell-based, panel, H9c2 and HL-1, H2O2, 2-deoxyglucose, ATP luminescence, SAR follow-up (AID 651642). Conditions: H9c2/HL-1 cardiomyocyte H2O2 oxidative damage, mean of runs, with H2O2.
Turning to `CCOC(=O)c1cccc(NC(=O)CNC(=O)c2cc(-c3cc(OC)c(OC)c(OC)c3)nc3ccc(C)cc23)c1`, the call was active.

Consider `COc1ccc2c(c1OC)C(=O)N1c3ccccc3C(=O)N(Cc3ccc(C)cc3C)C21` (centres undefined), for which the result was inactive.

As for `COc1cc(-c2cc(C(=O)NCC(=O)Nc3ccc(C(C)=O)cc3)c3cc(F)ccc3n2)cc(OC)c1OC`, the result was inactive.

`COc1ccc(NC(=O)CNC(=O)c2cc(-c3cc(OC)c(OC)c(OC)c3)nc3ccccc23)cc1`: the compound was called inactive.

Source of the values: PubChem BioAssay AID651642 (Sanford-Burnham Center for Chemical Genomics, 2012).
